Data on 18 compounds can be found in PubChem BioAssay (NCATS).

Inconclusive results are not listed. Where a call stands in place of a potency, no number is given. Activity calls are given as the source filed them. Calls come from the whole dose curve; as a rule, active = well fitted inhibition curve with a large enough effect; inconclusive = small, poorly fitted or top-dose-only effect; inactive = flat fitted curve, though single readings scatter.
Potency is the fitted concentration of half-maximal effect.

This test deals with Ubiquitin carboxyl-terminal hydrolase 1 (Homo sapiens) (UniProt O94782). Put plainly: Inhibitors of USP1/UAF1: Pilot qHTS (AID 504865). Note: nearly all actives have a fitted effect of over 35% in size. To be noted: purified USP1/UAF1, Ub-rhodamine cleavage fluorescence; series mostly up to 114 µM. The essentials: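 Deubiquitinase activity followed as kinetic rhodamine fluorescence release from 150 nM Ub-Rho. 1 nM USP1/UAF1 with compound, after 15 min room-temperature preincubation, in HEPES pH 7.8 buffer containing TCEP, EDTA, BSA and Tween-20.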
Ubiquitin carboxyl-terminal hydrolase 1 (Homo sapiens), sequence (O94782 whole entry, looked up): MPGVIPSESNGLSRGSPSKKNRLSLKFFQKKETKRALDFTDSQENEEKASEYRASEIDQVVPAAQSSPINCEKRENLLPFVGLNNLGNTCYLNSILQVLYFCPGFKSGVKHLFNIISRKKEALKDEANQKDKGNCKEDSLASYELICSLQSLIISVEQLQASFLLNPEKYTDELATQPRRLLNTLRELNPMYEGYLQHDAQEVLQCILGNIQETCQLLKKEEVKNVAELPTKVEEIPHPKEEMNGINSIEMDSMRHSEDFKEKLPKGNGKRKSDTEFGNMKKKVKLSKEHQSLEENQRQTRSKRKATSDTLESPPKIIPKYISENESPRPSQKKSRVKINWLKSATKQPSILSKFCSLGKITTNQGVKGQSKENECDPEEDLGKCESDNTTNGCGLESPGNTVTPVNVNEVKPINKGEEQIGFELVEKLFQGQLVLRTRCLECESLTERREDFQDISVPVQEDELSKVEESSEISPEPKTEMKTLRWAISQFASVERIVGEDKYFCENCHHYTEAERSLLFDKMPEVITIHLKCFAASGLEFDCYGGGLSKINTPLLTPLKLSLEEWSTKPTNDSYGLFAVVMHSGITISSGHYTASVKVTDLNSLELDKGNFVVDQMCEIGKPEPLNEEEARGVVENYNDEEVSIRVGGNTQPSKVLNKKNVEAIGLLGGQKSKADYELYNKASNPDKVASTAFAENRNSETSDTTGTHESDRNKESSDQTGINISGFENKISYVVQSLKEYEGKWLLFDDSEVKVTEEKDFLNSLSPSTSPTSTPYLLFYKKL
`O=S(=O)(O)CCCS(=O)(=O)O`: the Potency entry was “inactive”.

As to `Cc1cc(=O)c(C(=O)N[C@@H](C(=O)N[C@@H]2C(=O)N3C(C(=O)O)=C(CSc4nnnn4C)CS[C@H]23)c2ccc(O)cc2)c[nH]1`, the Potency entry was “inactive”.

For `COC(=O)C(CN)c1c[nH]c2ccc(OC)cc12` (stereo not drawn), the Potency result is “inactive”.

Turning to `COc1ccc(C(=O)CCC(=O)O)c2ccccc12`, the Potency entry is “inactive”.

Turning to `CC(=O)Nc1ccc(OC(=O)c2ccccc2O)cc1`, the Potency entry is “inactive”.

As for `CCCCCCCCCCCCCC(=O)OCC(COP(=O)([O-])OCC[N+](C)(C)C)OC(=O)CCCCCCCCCCCCC` (stereo not drawn), the Potency result is “inactive”.

For the compound `C[C@H](CCCC(C)(C)O)[C@H]1CC[C@H]2[C@@H]3CC=C4C[C@@H](O)CC[C@]4(C)[C@H]3CC[C@]12C`, the Potency result is “inactive”.

With `CC(=O)[C@H]1CC[C@H]2[C@@H]3C=CC4=CC(=O)CC[C@@]4(C)[C@H]3CC[C@]12C`, the Potency result was “inactive”.

`CN1C(C(=O)Nc2ccccn2)C(=O)c2sc(Cl)cc2S1(=O)=O` (stereo not drawn): the Potency entry is “inactive”.

Take `CCOc1ccc(S(=O)(=O)O)c2cccnc12`: the Potency result is “inactive”.

As to `CCOC(=O)C1=C(COCCN)NC(C)=C(C(=O)OC)C1c1ccccc1Cl` (stereo not drawn), the Potency result was “inactive”.

Consider `O=C1CCC(c2ccccc2)(C2CCN(Cc3ccccc3)CC2)C(=O)N1` (stereo not drawn), for which the Potency result is “inactive”.

As for `O=C1N=C2SCCN2C(=O)C1Cc1ccc(Cl)cc1` (stereo not drawn), the Potency result is “inactive”.

`CCCC(=O)O`: the Potency entry was “inactive”.

With `COc1cc(NCCCC(C)N)c2ncccc2c1` (stereo not drawn), the Potency is 11.2 µM (active).

On to `CN(C)CCC=C1c2ccccc2C(C)(C)c2ccccc21`, for which the Potency is 56.2 µM (active).

As for `c1ccc2c(c1)OCC(CN1CCCCC1)O2` (stereo not drawn), the Potency entry is “inactive”.

As for `NC(=O)C1c2ccccc2CCc2ccccc21`, the Potency result was “inactive”.
